# Experimental data taken from ChEMBL document CHEMBL2218924, “A broad activity screen in support of a chemogenomic map for kinase signalling research and drug discovery” (Biochem J, 2013).
# Experiments:
# [1] = molecular target: T1, Ephrin type-B receptor 1 (Homo sapiens) (UniProt P54762); details: at 1 µM
# T1 sequence (whole entry): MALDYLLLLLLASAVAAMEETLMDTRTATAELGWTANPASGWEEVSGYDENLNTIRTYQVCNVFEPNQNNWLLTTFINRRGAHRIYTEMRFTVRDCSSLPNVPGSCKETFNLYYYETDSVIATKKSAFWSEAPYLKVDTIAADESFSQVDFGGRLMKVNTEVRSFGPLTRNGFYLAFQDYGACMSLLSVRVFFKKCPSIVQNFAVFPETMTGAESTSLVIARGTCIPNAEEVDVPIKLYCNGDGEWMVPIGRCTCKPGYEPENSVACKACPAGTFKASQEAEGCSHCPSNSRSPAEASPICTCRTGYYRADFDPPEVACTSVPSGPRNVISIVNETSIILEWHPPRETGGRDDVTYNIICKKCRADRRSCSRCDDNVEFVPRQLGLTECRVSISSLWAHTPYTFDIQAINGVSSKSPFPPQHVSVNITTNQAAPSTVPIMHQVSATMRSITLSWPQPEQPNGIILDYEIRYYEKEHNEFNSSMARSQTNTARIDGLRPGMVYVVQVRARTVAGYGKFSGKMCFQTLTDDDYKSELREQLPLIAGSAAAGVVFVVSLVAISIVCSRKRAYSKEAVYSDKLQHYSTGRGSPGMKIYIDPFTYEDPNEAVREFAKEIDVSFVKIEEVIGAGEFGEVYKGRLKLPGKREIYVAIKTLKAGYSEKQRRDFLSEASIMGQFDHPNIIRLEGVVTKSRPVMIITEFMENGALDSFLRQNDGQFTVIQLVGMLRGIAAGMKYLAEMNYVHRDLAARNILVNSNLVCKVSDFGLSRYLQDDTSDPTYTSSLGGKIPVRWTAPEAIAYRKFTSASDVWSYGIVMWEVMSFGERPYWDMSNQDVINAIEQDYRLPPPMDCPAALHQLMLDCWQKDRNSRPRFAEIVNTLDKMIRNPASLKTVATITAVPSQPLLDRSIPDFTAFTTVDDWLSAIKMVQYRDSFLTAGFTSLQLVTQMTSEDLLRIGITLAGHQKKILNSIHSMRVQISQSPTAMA
# [2] = molecular target: T1, Ephrin type-B receptor 1 (Homo sapiens); details: at 10 µM
# [3] = molecular target: T2, Ephrin type-B receptor 2 (Homo sapiens) (UniProt P29323); details: at 1 µM
# T2 sequence (whole entry): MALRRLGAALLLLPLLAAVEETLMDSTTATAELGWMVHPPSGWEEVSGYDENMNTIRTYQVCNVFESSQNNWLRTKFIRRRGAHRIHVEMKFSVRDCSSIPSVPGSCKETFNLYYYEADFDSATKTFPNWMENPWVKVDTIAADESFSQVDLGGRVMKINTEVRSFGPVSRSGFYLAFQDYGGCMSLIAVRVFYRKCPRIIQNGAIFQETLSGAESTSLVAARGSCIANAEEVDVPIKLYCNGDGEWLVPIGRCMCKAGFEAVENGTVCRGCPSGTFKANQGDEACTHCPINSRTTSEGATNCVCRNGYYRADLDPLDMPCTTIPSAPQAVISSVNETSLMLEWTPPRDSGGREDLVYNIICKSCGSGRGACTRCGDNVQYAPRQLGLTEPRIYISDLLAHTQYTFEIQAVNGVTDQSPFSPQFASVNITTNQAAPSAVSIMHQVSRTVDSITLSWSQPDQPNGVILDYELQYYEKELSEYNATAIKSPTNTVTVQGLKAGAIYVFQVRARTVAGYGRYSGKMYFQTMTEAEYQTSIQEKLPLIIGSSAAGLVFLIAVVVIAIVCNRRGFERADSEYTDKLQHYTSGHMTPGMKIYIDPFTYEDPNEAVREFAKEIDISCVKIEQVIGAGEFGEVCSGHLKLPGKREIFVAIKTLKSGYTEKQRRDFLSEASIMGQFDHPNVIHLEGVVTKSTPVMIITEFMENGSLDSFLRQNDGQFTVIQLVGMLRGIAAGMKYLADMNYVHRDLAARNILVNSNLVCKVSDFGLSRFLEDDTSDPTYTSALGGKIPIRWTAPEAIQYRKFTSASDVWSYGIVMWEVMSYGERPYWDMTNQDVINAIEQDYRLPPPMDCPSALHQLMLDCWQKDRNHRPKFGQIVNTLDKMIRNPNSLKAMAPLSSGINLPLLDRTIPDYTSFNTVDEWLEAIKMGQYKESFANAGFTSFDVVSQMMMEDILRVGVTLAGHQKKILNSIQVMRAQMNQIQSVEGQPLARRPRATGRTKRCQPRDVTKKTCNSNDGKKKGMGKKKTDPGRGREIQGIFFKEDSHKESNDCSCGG
# [4] = molecular target: T2, Ephrin type-B receptor 2 (Homo sapiens); details: at 10 µM
# [5] = molecular target: T3, Ephrin type-B receptor 3 (Homo sapiens) (UniProt P54753); details: at 1 µM
# T3 sequence (whole entry): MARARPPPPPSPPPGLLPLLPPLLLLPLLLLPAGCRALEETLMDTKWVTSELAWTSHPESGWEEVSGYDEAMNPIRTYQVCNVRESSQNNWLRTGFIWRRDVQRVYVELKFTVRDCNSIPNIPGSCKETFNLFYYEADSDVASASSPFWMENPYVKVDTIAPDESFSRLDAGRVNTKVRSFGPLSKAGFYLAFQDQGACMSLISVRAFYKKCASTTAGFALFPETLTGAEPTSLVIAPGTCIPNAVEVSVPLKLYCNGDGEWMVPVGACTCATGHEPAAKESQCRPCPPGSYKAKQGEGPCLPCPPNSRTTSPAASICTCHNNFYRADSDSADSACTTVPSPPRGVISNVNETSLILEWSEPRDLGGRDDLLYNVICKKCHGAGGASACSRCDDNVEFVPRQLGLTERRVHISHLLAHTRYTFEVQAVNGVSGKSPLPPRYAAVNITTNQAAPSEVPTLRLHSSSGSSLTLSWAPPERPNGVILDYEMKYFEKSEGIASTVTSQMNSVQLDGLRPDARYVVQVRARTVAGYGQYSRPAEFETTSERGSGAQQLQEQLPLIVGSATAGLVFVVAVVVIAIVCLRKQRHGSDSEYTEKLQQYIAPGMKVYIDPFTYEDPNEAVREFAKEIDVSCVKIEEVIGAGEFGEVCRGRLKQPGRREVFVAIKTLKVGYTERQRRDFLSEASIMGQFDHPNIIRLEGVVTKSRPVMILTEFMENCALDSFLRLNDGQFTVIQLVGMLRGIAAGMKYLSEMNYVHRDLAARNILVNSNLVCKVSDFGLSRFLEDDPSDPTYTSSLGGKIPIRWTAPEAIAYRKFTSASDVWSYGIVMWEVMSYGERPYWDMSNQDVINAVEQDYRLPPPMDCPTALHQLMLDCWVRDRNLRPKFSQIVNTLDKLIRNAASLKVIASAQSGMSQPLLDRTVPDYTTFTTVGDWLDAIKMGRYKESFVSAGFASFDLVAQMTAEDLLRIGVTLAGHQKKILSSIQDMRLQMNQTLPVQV
# [6] = molecular target: T4, Ephrin type-B receptor 4 (Homo sapiens) (UniProt P54760); details: at 1 µM
# T4 sequence (whole entry): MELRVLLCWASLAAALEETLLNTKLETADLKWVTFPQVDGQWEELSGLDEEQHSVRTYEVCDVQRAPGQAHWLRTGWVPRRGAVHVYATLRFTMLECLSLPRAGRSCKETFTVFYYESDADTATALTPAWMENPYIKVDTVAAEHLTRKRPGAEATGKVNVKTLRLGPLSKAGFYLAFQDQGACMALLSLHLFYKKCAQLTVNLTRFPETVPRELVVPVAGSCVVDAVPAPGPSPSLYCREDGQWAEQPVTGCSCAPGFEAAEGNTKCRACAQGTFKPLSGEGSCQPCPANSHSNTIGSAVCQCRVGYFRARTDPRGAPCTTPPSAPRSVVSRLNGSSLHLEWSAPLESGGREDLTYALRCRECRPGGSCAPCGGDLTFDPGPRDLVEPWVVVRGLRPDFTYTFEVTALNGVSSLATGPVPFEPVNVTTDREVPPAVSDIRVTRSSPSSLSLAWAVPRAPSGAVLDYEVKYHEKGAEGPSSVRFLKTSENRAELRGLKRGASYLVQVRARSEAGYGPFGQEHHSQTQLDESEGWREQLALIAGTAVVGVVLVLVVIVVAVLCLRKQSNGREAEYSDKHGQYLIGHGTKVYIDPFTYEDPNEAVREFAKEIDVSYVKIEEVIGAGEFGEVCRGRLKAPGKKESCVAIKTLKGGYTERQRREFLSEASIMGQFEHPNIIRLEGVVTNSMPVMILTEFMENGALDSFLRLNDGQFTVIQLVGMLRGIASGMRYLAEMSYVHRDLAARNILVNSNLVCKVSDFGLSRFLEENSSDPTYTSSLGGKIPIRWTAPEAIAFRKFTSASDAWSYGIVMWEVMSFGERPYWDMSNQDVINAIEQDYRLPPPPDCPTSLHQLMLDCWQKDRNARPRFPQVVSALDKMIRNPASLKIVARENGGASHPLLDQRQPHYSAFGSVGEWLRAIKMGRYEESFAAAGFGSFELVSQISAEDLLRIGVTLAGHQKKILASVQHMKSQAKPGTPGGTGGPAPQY
# [7] = molecular target: T4, Ephrin type-B receptor 4 (Homo sapiens); details: at 10 µM
# [8] = molecular target: Receptor tyrosine-protein kinase erbB-4 (Homo sapiens) (UniProt Q15303); details: at 1 µM
# [9] = molecular target: Receptor tyrosine-protein kinase erbB-4 (Homo sapiens) (UniProt Q15303); details: at 10 µM
# Receptor tyrosine-protein kinase erbB-4 (Homo sapiens), sequence (Q15303 whole entry): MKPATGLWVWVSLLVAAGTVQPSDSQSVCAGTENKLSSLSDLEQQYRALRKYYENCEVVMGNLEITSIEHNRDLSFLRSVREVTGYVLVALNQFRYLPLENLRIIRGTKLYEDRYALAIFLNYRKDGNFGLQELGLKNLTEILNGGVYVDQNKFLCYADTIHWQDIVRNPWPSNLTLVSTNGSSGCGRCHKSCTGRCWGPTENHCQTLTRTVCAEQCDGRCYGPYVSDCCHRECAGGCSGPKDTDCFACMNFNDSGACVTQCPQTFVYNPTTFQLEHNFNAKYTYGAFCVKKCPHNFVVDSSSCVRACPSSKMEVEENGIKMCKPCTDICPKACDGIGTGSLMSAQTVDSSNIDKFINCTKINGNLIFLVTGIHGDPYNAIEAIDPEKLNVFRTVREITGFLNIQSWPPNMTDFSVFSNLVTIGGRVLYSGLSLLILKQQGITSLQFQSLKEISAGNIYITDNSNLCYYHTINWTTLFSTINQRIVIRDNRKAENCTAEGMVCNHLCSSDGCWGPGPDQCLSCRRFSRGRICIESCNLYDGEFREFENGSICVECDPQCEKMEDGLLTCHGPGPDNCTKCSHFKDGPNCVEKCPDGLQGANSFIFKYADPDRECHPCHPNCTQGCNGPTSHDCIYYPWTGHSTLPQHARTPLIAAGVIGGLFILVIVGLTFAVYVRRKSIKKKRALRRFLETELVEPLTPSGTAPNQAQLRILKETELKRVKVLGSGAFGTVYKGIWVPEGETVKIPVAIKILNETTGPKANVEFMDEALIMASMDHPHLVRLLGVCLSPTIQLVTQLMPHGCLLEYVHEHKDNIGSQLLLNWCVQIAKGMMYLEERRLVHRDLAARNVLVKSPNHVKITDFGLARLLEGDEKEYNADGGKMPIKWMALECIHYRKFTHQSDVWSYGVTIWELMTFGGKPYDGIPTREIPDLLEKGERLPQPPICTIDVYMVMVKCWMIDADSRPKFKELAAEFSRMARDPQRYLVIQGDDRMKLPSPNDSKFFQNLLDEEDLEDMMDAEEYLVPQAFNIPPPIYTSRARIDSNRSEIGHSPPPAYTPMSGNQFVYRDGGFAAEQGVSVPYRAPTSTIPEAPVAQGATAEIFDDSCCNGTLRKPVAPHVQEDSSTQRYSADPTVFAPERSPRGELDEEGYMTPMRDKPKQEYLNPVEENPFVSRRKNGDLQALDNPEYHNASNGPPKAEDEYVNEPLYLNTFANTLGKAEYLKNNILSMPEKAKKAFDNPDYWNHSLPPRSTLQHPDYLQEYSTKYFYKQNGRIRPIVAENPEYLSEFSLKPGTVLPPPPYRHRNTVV
structure (smiles),measurement,setting,value
CCCC(=O)Oc1ccc2[nH]c(C(=O)c3cc4ccccc4[nH]3)cc2c1,residual activity,[1],82%
same,residual activity,[2],108%
same,residual activity,[3],120%
same,residual activity,[4],131%
same,residual activity,[5],102% (inactive)
same,residual activity,[6],92%
same,residual activity,[7],101%
same,residual activity,[8],81%
same,residual activity,[9],95%
